The values below come from PubChem BioAssay (NCATS).

The structures appear in SMILES notation. Results filed as inconclusive are left out. Entries that show only a call come without a potency. Active and inactive are the calls of the source. Calls come from the whole dose curve; as a rule, active = well fitted curve in the direction sought with a large enough effect; inconclusive = small, poorly fitted or top-dose-only effect, or another doubt; inactive = no such curve, though single readings can be large; an effect the other way counts as inactive or inconclusive.

Assay [1] has as its system Zika virus NS2B-NS3 protease (unlinked complex). Briefly: Primary screen GU Rhodamine qHTS for Zika virus inhibitors: Unlinked NS2B-NS3 protease assay (AID 1347159). Note: potency is the fitted concentration of half-maximal effect; nearly all actives have a fitted effect of over 60% in size. A digest of the protocol: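 Compounds, tested up to 114 microM, were incubated for 15 minutes with 25 nM unlinked NS2B-NS3 protease at pH 8.0. Cleavage of 1.5 microM Rhodamine110 substrate was then followed by fluorescence for 15 minutes.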
A general note: In qHTS, concentration-response curves come from the screen itself.

The subject of assay [2] is Zika virus NS2B-NS3 protease (linked construct). The assay is described as follows: Primary screen NINDS Rhodamine qHTS for Zika virus inhibitors (AID 1347160). Note: nearly all actives have a fitted effect of over 55% in size. Note: potency is the fitted concentration of half-maximal effect. A digest of the protocol:
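Percent inhibition, normalized to uninhibited and enzyme-free controls, is fitted to a 4-parameter Hill equation. Fluorescence change comes from a 15-min cleavage of 1.5 microM bis-peptide Rhodamine110 substrate by 25 nM linked NS2B-NS3 at room temperature.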

Assay [3] can be described thus: Confirmatory screen NINDS Rhodamine qHTS for Zika virus inhibitors (AID 1347161). Note: potency is the fitted concentration of half-maximal effect; nearly all actives have a fitted effect of over 60% in size. Put shortly:
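Kinetic fluorescence (Ex 480 nm, Em 540 nm) over 15 min with 1.5 microM Rhodamine110 peptide and 25 nM linked protease.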

In assay [4] the test system is Zika virus NS2B-NS3 protease (linked). The assay is described as follows: 384 well plate NINDS AMC confirmatory qHTS for Zika virus inhibitors (AID 1347163). Note: nearly all actives have a fitted effect of over 50% in size. Note: potency is the fitted concentration of half-maximal effect. Put shortly:
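Linked NS2B-NS3 protease (final 5 nM, 30 nM or 60 nM) was preincubated with compounds (final up to 1 mM) for ~15 minutes. Ac-VKTGKR-AMC substrate (final 30 microM) then reacted for 25 minutes at room temperature in the dark. Fluorescence (ex 355/em 460 nm) was normalized to no-enzyme and no-inhibitor controls.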

Assay [5] deals with Zika virus NS2B-NS3 protease (linked construct). The assay is described as follows: 384 well plate NINDS Rhodamine confirmatory qHTS for Zika virus inhibitors (AID 1347164).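 Note: fluorescence from protease cleavage of Ac-LKRR-rhodamine 110 substrate; top concentration of the series differs between compounds; nearly all actives have a fitted effect of over 65% in size.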 Put shortly:
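Fluorescence at 485/538 nm was measured 25 minutes after adding 10 microM Ac-LKRR-Rd substrate, in the dark at room temperature. The protease (5, 30 or 60 nM final) had been preincubated ~15 minutes with compound; aprotinin as control.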

A short description of assay [6]: Vero cells viability qHTS for Zika virus inhibitors (AID 1347167). Put shortly:
(§1)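 Cells seeded at 2.5 x 10^5 cells/mL in DMEM with 4% FBS and attached overnight at 37 degrees C, then exposed to compound for 24 to 48 hours. Viability read as ATP content by CellTiter Glo luminescence.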

Assay [7] is described as follows: HepG2 cells viability qHTS for Zika virus inhibitors (AID 1347168). Put shortly: as §1
Assay [8] is described as follows: Tertiary RLuc qRT-PCR qHTS assay for Zika virus inhibitors (AID 1347169). Note: potency is the fitted concentration of half-maximal effect; nearly all actives have a fitted effect of over 55% in size. A digest of the protocol:
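Orthogonal cell-based readout: luminescence measured 1-1.5 hrs after adding live-cell Renilla substrate to Vero cells that had been infected with ZIKV-RLuc (MOI 1-2) post-compound, incubated 48-72 hrs at 37 degrees C.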
For orientation: In qPCR the cycle at which signal appears reflects the starting amount.

On to `O=C(O)c1cccc(-c2ccc(-c3cn(C(=O)N4CCCCC4Cc4ccccc4)nn3)cc2)c1` (centres undefined), for which the Potency in assay [1] is 3980 nM (active); in assay [2], 3980 nM (active); in assay [3], 3500 nM (active); in assay [8], 2620 nM (active). In addition, the Potency entry in assay [4] and in assay [5] was “inactive” in each case. Moreover, the outcome in assay [6] and in assay [7] was inactive.

For the molecule `C=C1CC[C@H]2C(=C)CC[C@H]3C(=C)C(=O)O[C@@H]3[C@@H]12`, the Potency entry in assay [2] was “inactive”. Consider `CCCCCCCOc1cc2c(cc1/C(C)=C/c1ccc(C(=O)O)cc1)C(C)(C)CCS2(=O)=O`, for which the Potency is 1780 nM (active) in assay [1], 2510 nM (active) in assay [2], 1970 nM (active) in assay [3] and 2940 nM (active) in assay [8]. Also, the call in assay [6] and in assay [7] was inactive. As to `O=C(O)c1cc(N(Cc2ccc(C3CCCCC3)cc2)C(=O)c2ccc(Oc3ccccc3)cc2)ccc1O`, the Potency in assay [1] was 1260 nM (active); in assay [2] it was 2820 nM (active); in assay [3], 1970 nM (active); in assay [4], 1410 nM (active). Also, the Potency result in assay [5] is “inactive”. The molecule was classed as inactive in assay [6] and in assay [7]. Regarding `C=C1/C(=C/C=C2\CCC[C@]3(C)[C@@H]([C@H](C)/C=C/[C@@H](C)C(C)C)CC[C@@H]23)C[C@@H](O)C[C@@H]1O`, the Potency in assay [1] was 31600 nM (active); in assay [3], 49400 nM (active); in assay [8], 3300 nM (active). Moreover, in assay [2], the Potency result is “inactive”. Regarding `C=C1C(=O)O[C@H]2C1CCC(C)=C1C(=O)C=C(C)[C@@]12O` (some centres undefined), the Potency entry in assay [2] was “inactive”. With `Cn1ccc(NC(=O)c2cc(Oc3ccc(C(=O)N4CCC4)c(F)c3)c3c(c2)OC(C)(C)C3)n1`, in assay [2], the Potency result is “inactive”. As for `COCCN(C(=O)c1cc(OC)c(OC)c(OC)c1)c1nc(-c2ccccc2)cs1`, in assay [2], the Potency result was “inactive”.

As for `COc1ccc(-c2c(C)nn3c(NCCN4CCOCC4)cc(C)nc23)cc1OC`, the Potency entry in assay [2] was “inactive”. Regarding `COC(=O)/C=C/C=C/C(=O)OC1C=C2COC(=O)C2(O)C2(C)CCCC(C)(C)C12` (centres undefined), the Potency entry in assay [2] was “inactive”. Still for that read-out and setting: to `Cc1sc2c(c1C)C(c1ccc(Cl)cc1)=N[C@H](CC(=O)NCCCCNC(=O)COc1cccc3c1C(=O)N([C@H]1CCC(=O)NC1=O)C3=O)c1nnc(C)n1-2` belongs “inactive”. As to `CN1CC2CN(c3ccc4oc5ccccc5c(=O)c4c3)CC2C1` (centres undefined), the Potency result in assay [2] is “inactive”. On to `COc1cc(N2CCC(O)CC2)ccc1Nc1nc(Nc2ccccc2S(=O)(=O)C(C)C)c2[nH]cnc2n1`, for which, in assay [2], the Potency result is “inactive”. Still for that read-out and setting: to `CCc1ccc(-c2nc(CSCC(=O)NCCc3ccccc3)c(C)o2)cc1` belongs “inactive”; to `COc1ccc([C@H]2OC[C@H]3O[C@@H](O[C@H]4[C@@H]2NC[C@@H]4O)[C@H](O)[C@H]3O)cc1`, “inactive”. As to `Cc1cc(NC(=O)c2cccc(NC(=O)/C=C/CN(C)C)c2)ccc1Nc1nccc(-c2cccnc2)n1`, the Potency result in assay [2] was “inactive”. For the molecule `N#Cc1ccc(O[C@@H]2c3ccccc3C[C@H]2N2CCC[C@@H](N)C2)c(Cl)c1`, the Potency entry in assay [2] was “inactive”. With `CC(=O)O[C@@]12CO[C@@H]1C[C@H](O)[C@@]1(C)C(=O)[C@H](O)C3=C(C)[C@@H](OC(=O)[C@H](O)[C@@H](NC(=O)OC(C)(C)C)c4ccccc4)C[C@@](O)([C@@H](OC(=O)c4ccccc4)C12)C3(C)C` (some centres undefined), the Potency entry in assay [2] was “inactive”. In the case of `C=C1C(=O)O[C@@H]2C[C@H](C)C3=CC(=O)[C@H](O)[C@@]3(C)C[C@H]12`, the Potency result in assay [2] was “inactive”. With `COC(=O)c1cc(Br)cnc1N1CCC(NC2CCCCC2)C(O)C1` (centres undefined), in assay [2], the Potency entry was “inactive”.

With `O=S(=O)(c1ccccc1)N(CC(F)(F)F)c1ccc(C(O)(C(F)(F)F)C(F)(F)F)cc1`, the Potency entry in assay [2] was “inactive”. As to `C=C1[C@@H](OC(C)=O)CC[C@@]2(C)[C@@H](OC(C)=O)[C@H](OC(C)=O)C3=C(C)C[C@H](OC(=O)C(C)CC)[C@@H]([C@@H](OC(C)=O)[C@H]12)C3(C)C` (some centres undefined), the Potency result in assay [2] is “inactive”. On to `COc1cc2ncnc(Nc3cccc(I)c3)c2cc1OC`, for which the Potency entry in assay [2] was “inactive”. With `CCN(CCNC(=O)Nc1ccccc1Br)c1cccc(C)c1`, in assay [2], the Potency entry is “inactive”. Same read-out and setting: the value for `Cc1cc2ncc(C(=O)NCC(C)(C)NCC(=O)N3CCC[C@H]3C#N)cn2n1` was “inactive”; that for `O=C(Nc1ccccc1Br)NC1CCN(c2ccc(C(F)(F)F)cn2)C1` (centres undefined) was “inactive”; that for `C[C@@H](NC(=O)[C@H](O)c1cc(F)cc(F)c1)C(=O)N[C@@H]1C(=O)N(C)c2ccccc2-c2ccccc21` was “inactive”.

As to `O=C(Nc1ncc([N+](=O)[O-])s1)c1ccccc1O`, the Potency in assay [2] is 22400 nM (active). Take `CC(C)c1ccc(-c2cc(=O)c3ccccc3o2)cc1`: the Potency entry in assay [2] is “inactive”. For `C=CC(=O)Nc1cc(-n2c(=O)ccc3cnc4ccc(-c5ccc(NS(C)(=O)=O)cc5)cc4c32)ccc1C`, in assay [2], the Potency result was “inactive”. Turning to `CCCCC1CCN(CCCN2C(=O)CCc3ccccc32)CC1`, the Potency entry in assay [2] is “inactive”.

On to `CN(C)CCOC(C)(c1ccccc1)c1ccc(Cl)cc1` (centres undefined), for which the Potency result in assay [2] was “inactive”.

For the molecule `CCC/C=C/C=C/C1CC(O)C2(O)C(=O)OCC12` (centres undefined), the Potency in assay [2] is 20000 nM (active).
